Results filed as inconclusive are left out. Activity calls are given as the source filed them. The calls were made as follows: active = hit-call score of the fitted dose curve at least 0.9, where 1 is the maximum; inconclusive = response in the unintended direction; inactive = score below 0.9.
Experiments:
[1] = target: human Elastase, ELANE (gene 1991) (UniProt P08246); experiment: NVS_ENZ_hElastase: NovaScreen (NVS) Enzymatic Assay for human Elastase (AID 2283153)
How it was run: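 Cell-free elastase from human neutrophils, 1.5 h after dosing, activity read by absorbance. Primary screen in duplicate at 25 uM; hits (e.g., 30% inhibition) rerun in singleton concentration-response up to 50 uM, fitted versus DMSO.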

[2] = target: human Ephrin type-B Receptor 2 (EphB2), EPHB2 (gene 2048) (UniProt P29323); experiment: NVS_ENZ_hEphB2: NovaScreen (NVS) Enzymatic Assay for human Ephrin type-B Receptor 2 (EphB2) (AID 2283156)
How it was run: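 Recombinant kinase with fluorescent substrate, product separated by electrophoretic mobility shift, read 1 h after dosing. Duplicate 25 uM screen, then singleton concentration-response to 50 uM max; loss of signal versus DMSO.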

[3] = target: human Ephrin type-A Receptor 2 (EphA2), EPHA2 (gene 1969) (UniProt P29317); experiment: NVS_ENZ_hEphA2: NovaScreen (NVS) Enzymatic Assay for human Ephrin type-A Receptor 2 (EphA2) (AID 2283155)
How it was run: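 Cell-free recombinant EphA2 kinase with specific substrate, 1 h, fluorescence with electrophoretic mobility-shift separation of substrate and product. Primary screen at 25 uM in duplicate; hits retested in singleton concentration-response up to 50 uM, referenced to DMSO.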

[4] = target: human Insulin Receptor (InsR), INSR (gene 3643) (UniProt P06213); experiment: NVS_ENZ_hInsR: NovaScreen (NVS) Enzymatic Assay for human Insulin Receptor (InsR) (AID 2283168)
How it was run: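 Fluorescent substrate phosphorylation by recombinant kinase, product resolved by electrophoretic mobility shift, read 1 h after dosing. Screened in duplicate at 25 uM; hits (e.g., 30% inhibition) run in concentration-response to 50 uM; DMSO as baseline.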

[5] = target: human Janus Kinase 2 (Jak2), JAK2 (gene 3717) (UniProt O60674); experiment: NVS_ENZ_hJak2: NovaScreen (NVS) Enzymatic Assay for human Janus Kinase 2 (Jak2) (AID 2283169)
How it was run: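 Cell-free recombinant human JAK2 enzyme activity assay, fluorescence/electrophoretic mobility shift read 1 h after dosing. Screened in duplicate at 25 uM, then concentration-response up to 50 uM; activity as signal loss relative to DMSO.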

[6] = target: human FYN Proto-Oncogene, Src family Tyrosine Kinase (Fyn), FYN (gene 2534) (UniProt P06241); experiment: NVS_ENZ_hFyn: NovaScreen (NVS) Enzymatic Assay for human FYN Proto-Oncogene, Src family Tyrosine Kinase (Fyn) (AID 2283161)
Protocol: (§1) NVS_ENZ_hFyn is a biochemical, single-readout assay that uses extracted gene-proteins in a cell-free assay. Measurements were taken 1 hour after chemical dosing in a 384-well plate.NVS_ENZ_hFyn is one of one assay component(s) measured or calculated from the NVS_ENZ_hFyn assay. It is designed to make measurements of enzyme activity, a form of enzyme reporter, as detected with fluorescence intensity signals by Fluorescence and electrophoretic mobility shift technology.Data from the assay component NVS_ENZ_hFyn was analyzed into 1 assay endpoint. This assay endpoint, NVS_ENZ_hFyn, was analyzed in the positive analysis fitting direction relative to DMSO as the negative control and baseline of activity. Using a type of enzyme reporter, loss-of-signal activity can be used to understand changes in the enzymatic activity as they relate to the gene FYN. Furthermore, this assay endpoint can be referred to as a primary readout, because this assay has produced multiple assay endpoints where this one serves a enzymatic activity function. To generalize the intended target to other relatable targets, this assay endpoint is annotated to the kinase intended target family, where the subfamily is non-receptor tyrosine kinase. […]

[7] = target: human LYN Proto-Oncogene, Src family Tyrosine Kinase (LynA), LYN (gene 4067) (UniProt P07948); experiment: NVS_ENZ_hLynA: NovaScreen (NVS) Enzymatic Assay for human LYN Proto-Oncogene, Src family Tyrosine Kinase (LynA) (AID 2283173)
Protocol: as §1, with “NVS_ENZ_hLynA” for “NVS_ENZ_hFyn”, “plate.NVS_ENZ_hLynA” for “plate.NVS_ENZ_hFyn”, “NVS_ENZ_hLynA,” for “NVS_ENZ_hFyn,”, “LYN.” for “FYN.”

[8] = target: Histone deacetylase 3 (Homo sapiens) (UniProt O15379); experiment: NVS_ENZ_hHDAC3: NovaScreen (NVS) Enzymatic Assay for human Histone Deacetylase 3 (HDAC3) (AID 2283163)
Protocol: as §1, with “NVS_ENZ_hHDAC3” for “NVS_ENZ_hFyn”, “plate.NVS_ENZ_hHDAC3” for “plate.NVS_ENZ_hFyn”, “NVS_ENZ_hHDAC3,” for “NVS_ENZ_hFyn,”, “HDAC3.” for “FYN.”, “hydrolase” for “kinase”, “histone deacetylase.” for “non-receptor tyrosine kinase.”

Chain of human FYN Proto-Oncogene, Src family Tyrosine Kinase (Fyn), FYN (gene 2534) (P06241 whole entry, looked up): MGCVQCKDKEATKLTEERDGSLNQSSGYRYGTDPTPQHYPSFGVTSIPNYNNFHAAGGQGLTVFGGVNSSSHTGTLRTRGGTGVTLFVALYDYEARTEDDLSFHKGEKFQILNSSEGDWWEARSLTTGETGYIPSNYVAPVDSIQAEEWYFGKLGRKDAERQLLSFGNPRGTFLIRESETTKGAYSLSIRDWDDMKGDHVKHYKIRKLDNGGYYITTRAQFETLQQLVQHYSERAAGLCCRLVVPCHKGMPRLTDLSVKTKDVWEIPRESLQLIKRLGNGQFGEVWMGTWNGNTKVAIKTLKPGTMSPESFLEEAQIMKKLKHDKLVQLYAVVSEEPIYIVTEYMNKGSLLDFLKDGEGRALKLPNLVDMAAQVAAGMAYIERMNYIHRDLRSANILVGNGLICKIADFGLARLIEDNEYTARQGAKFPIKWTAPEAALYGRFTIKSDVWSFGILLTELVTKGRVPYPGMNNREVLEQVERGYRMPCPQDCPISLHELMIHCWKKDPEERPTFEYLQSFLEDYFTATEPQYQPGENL
Chain of human Insulin Receptor (InsR), INSR (gene 3643) (P06213 whole entry, looked up): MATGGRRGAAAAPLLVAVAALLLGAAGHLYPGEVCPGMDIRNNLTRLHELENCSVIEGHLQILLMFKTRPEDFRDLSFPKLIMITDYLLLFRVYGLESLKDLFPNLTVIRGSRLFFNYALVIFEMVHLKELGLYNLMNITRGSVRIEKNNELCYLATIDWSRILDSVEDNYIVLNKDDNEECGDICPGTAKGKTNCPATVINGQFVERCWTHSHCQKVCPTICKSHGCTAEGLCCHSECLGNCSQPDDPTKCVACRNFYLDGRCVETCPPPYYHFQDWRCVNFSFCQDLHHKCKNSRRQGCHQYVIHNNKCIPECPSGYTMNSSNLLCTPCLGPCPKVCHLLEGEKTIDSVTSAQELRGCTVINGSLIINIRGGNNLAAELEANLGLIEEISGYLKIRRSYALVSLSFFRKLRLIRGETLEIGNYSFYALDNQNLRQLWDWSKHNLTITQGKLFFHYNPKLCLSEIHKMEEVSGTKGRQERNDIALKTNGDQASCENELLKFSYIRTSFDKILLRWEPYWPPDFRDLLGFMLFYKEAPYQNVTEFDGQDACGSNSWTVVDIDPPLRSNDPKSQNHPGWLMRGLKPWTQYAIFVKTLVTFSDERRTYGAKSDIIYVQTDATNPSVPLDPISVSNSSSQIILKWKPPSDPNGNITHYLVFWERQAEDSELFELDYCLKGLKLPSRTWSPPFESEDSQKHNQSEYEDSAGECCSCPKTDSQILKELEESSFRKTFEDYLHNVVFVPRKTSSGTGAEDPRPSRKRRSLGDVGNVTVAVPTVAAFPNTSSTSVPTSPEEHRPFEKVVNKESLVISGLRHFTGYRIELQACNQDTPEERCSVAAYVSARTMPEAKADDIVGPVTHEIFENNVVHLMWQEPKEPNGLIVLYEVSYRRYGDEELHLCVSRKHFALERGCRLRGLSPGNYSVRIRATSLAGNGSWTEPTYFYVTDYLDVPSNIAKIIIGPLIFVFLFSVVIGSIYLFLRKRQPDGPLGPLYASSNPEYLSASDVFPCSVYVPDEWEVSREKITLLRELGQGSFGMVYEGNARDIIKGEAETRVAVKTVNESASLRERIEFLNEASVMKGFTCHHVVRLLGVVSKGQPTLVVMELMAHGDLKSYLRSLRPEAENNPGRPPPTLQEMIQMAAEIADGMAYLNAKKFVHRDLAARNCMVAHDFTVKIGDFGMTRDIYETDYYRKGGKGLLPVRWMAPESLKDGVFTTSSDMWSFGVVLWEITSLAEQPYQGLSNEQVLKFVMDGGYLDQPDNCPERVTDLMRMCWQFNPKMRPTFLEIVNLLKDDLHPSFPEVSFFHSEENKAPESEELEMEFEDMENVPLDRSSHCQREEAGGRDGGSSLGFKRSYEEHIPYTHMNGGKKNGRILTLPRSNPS
Chain of human Ephrin type-A Receptor 2 (EphA2), EPHA2 (gene 1969) (P29317 whole entry, looked up): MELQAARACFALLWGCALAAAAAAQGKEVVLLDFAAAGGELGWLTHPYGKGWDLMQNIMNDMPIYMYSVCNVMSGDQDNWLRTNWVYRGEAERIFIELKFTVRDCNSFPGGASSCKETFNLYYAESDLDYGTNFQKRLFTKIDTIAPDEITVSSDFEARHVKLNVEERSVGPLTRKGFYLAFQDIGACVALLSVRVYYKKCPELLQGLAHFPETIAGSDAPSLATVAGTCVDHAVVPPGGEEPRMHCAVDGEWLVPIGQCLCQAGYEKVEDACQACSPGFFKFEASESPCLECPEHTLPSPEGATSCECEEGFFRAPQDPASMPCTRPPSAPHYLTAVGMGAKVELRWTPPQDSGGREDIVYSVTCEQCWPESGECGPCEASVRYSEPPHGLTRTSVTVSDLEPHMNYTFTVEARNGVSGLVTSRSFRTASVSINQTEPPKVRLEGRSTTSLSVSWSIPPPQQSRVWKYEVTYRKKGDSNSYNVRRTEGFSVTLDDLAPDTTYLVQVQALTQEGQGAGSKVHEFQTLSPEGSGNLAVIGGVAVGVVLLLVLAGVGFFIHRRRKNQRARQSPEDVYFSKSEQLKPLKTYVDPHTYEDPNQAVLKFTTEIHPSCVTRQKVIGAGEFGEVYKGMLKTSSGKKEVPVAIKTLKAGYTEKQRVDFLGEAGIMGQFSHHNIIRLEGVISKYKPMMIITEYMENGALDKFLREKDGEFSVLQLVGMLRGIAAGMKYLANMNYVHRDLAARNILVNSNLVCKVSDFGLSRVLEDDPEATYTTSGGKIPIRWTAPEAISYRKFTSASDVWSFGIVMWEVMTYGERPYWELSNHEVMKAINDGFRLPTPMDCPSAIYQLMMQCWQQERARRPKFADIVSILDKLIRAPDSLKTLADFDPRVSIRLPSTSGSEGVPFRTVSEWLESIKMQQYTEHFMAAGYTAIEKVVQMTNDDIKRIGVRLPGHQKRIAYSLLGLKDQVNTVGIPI
Chain of human Elastase, ELANE (gene 1991) (P08246 whole entry, looked up): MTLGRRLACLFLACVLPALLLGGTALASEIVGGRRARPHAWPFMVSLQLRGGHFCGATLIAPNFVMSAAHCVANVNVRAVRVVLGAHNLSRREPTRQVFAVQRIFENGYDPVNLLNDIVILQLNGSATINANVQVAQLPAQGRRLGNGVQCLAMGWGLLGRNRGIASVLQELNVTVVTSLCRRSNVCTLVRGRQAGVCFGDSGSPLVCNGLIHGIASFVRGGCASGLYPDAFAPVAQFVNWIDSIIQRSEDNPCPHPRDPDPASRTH
Chain of human LYN Proto-Oncogene, Src family Tyrosine Kinase (LynA), LYN (gene 4067) (P07948 whole entry, looked up): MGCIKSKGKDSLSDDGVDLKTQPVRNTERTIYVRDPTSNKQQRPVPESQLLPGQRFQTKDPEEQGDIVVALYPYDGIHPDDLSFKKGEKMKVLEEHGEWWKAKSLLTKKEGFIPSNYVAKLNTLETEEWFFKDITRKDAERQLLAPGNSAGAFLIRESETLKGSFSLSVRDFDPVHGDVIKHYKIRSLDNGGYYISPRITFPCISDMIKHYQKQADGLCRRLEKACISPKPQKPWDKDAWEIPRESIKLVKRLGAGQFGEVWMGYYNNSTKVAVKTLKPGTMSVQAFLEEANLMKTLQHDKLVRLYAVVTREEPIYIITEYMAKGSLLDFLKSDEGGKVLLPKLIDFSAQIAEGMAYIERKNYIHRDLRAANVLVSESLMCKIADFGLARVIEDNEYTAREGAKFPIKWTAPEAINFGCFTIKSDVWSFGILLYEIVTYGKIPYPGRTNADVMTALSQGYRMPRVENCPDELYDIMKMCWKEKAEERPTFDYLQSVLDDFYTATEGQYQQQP
Chain of human Janus Kinase 2 (Jak2), JAK2 (gene 3717) (O60674 whole entry, looked up): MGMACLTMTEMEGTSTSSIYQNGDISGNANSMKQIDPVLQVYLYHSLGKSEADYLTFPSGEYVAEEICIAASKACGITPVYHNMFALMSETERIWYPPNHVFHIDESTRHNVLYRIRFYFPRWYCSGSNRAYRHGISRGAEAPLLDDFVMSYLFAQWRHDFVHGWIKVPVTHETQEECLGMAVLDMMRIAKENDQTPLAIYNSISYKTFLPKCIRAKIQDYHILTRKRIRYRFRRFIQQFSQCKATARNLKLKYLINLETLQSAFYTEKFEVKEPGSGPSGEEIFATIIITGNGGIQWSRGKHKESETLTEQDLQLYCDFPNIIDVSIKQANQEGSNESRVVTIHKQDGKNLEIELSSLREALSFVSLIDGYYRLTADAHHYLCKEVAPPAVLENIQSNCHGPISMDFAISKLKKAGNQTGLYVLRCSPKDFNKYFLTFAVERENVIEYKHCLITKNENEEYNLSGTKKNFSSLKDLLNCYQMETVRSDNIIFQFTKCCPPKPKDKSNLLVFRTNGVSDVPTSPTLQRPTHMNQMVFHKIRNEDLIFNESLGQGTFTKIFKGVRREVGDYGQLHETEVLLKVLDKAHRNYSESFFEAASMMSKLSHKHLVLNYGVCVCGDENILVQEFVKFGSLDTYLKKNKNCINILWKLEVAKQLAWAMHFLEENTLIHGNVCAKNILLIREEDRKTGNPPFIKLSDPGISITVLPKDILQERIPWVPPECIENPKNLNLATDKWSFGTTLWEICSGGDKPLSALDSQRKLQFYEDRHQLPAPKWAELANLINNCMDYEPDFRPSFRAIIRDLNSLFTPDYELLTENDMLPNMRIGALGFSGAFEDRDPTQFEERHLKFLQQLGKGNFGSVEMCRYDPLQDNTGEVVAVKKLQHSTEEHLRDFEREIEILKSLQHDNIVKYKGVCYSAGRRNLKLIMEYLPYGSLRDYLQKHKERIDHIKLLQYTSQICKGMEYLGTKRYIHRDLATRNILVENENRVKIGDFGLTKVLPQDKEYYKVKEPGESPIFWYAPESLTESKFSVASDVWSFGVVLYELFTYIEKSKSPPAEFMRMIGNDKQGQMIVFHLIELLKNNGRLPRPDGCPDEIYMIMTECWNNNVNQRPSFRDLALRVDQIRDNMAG

With `CCCCCCCCCCCCc1cccc(S(=O)(=O)O)c1` the AC50 [1] was 26.7 µM (active) and the outcome [2] was “inactive”.
`O=C(O)C1(c2ccc3c(c2)OC[C@H](Cc2ccc(-c4ccccc4)cc2)[C@H]3O)CCCC1` was tested, and the AC50 [1] was 17.7 µM (active).
With `CCCCCCCCCCCCOS(=O)(=O)O` the AC50 [3] was 40.8 µM (active).
With `N#Cc1cccnc1` the outcome [3] was “inactive”, the outcome [4] was “inactive” and the outcome [5] was “inactive”.
For `O=C(N[C@H]1CN2CCC1CC2)c1ccc2c(c1)OCCO2`, the outcome [6] was “inactive” and the outcome [7] was “inactive”.
`CC(C)O.CC(C)O.OCCN(CCO)CCO.OCCN(CCO)CCO.[Ti]` was tested, and the AC50 [6] was 0.0034 µM (active).
For `Oc1cc(Cl)c(Cl)cc1Cl`, the outcome [8] was “inactive”.
For `Cc1cc(C)cc(C)c1`, the outcome [4] was “inactive”.
In the case of `CN(C)C(=S)S`, the outcome [5] is reported as “inactive”.
`OCCN(CCO)CCO` was tested, and the outcome [7] was “inactive”.
